# PubChem BioAssay (EPA / NIEHS)
# The source made the active and inactive calls. How the source made its calls: active means hit-call score of the fitted dose curve at least 0.9, where 1 is the maximum; inactive means score below 0.9.
# Columns and labels:
# [1] = ATG_E_Box_CIS: Attagene CIS-FACTORIAL HepG2 Assay for human Enhancer Box (E-box) (AID 2282936); settings: HepG2 E-box cis-reporter transcription, actives raise or lower the signal
# Method in brief: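 Fluorescent reporter fragments separated by capillary electrophoresis gave the signal; mRNA came from HepG2 cells transfected with cis-element reporters and treated 24 h. Curves fitted bidirectionally relative to DMSO controls.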
# [2] = ATG_M_61_CIS: Attagene CIS-FACTORIAL HepG2 Assay for M61 Transcription Factor (Internal Marker) (AID 2282937); settings: HepG2 Attagene CIS-FACTORIAL M61 internal marker reporter; actives raise or lower the signal
# Method in brief: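 Multiplexed reporter mRNA assay, HepG2 human hepatoma cells, 24 h treatment. Signal: FAM-labelled, HpaI-digested RT-PCR fragments by CE. Fit: bidirectional, baseline DMSO.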
# [3] = ATG_EGR_CIS: Attagene CIS-FACTORIAL HepG2 Assay for human Early Growth Response 1 (EGR1) (AID 2282938); settings: HepG2 Attagene CIS-FACTORIAL EGR reporter mRNA; actives raise or lower the signal
# Method in brief: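 Multiplexed cis-reporter system in human hepatoma HepG2 cells, transiently transfected. Cells are dosed for 24 h; reporter transcripts are amplified, fluorescently tagged and sized by capillary electrophoresis, with DMSO as negative control.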
# [4] = ATG_M_19_CIS: Attagene CIS-FACTORIAL HepG2 Assay for M19 Transcription Factor (Internal Marker) (AID 2282939); settings: HepG2 Attagene CIS-FACTORIAL M19 internal marker reporter; actives raise or lower the signal
# Method in brief: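 Internal marker readout, fitted in both directions against DMSO, from HepG2 cells carrying transfected cis-element reporter constructs; RT-PCR and capillary electrophoresis of reporter mRNA after 24 h exposure.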
# [5] = ATG_ERE_CIS: Attagene CIS-FACTORIAL HepG2 Assay for Estrogen Response Element (ERE) (AID 2282940); settings: HepG2 ERE cis-reporter, Attagene RNA transcript; actives raise or lower the signal
# Method in brief: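 After 24 h compound treatment, RNA from transfected HepG2 cells was reverse-transcribed, reporter cDNA PCR-amplified, FAM-labelled, HpaI-cut and resolved by capillary electrophoresis. ERE-driven cis reporter transcripts reflect endogenous factors; gain or loss scored against DMSO.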
# [6] = ATG_Ets_CIS: Attagene CIS-FACTORIAL HepG2 Assay for human Erythroblast Transformation Specific (ETS) (AID 2282941); settings: HepG2 ETS cis-reporter transcription, actives raise or lower the signal
# Method in brief: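 RT-PCR/capillary electrophoresis fluorescence read-out of reporter mRNA; HepG2 transient multi-reporter transfection; 24 h compound exposure; gain or loss of signal fitted bidirectionally relative to DMSO.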
# [7] = target: Hepatocyte nuclear factor 3-beta (Homo sapiens) (UniProt Q9Y261); test: ATG_FoxA2_CIS: Attagene CIS-FACTORIAL HepG2 Assay for human Forkhead box A2 (FOXA2) (AID 2282942); settings: HepG2 cis-reporter transcription factor activity, 24 h; actives raise or lower the signal
# Method in brief: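 Multiplexed cis-element reporter assay in transiently transfected HepG2. Twenty-four hours post-dosing, RNA was reverse-transcribed, amplified, FAM-labelled, HpaI-digested and separated by CE. Activity gain or loss relative to DMSO.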
# [8] = ATG_GATA_CIS: Attagene CIS-FACTORIAL HepG2 Assay for human GATA Binding Protein (AID 2282944); settings: HepG2 GATA cis-element reporter, Attagene multiplex mRNA; actives raise or lower the signal
# Method in brief: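 Reporter transcripts from a GATA cis-regulated unit, among multiplexed reporters in transfected HepG2 cells, were measured by RT-PCR with capillary electrophoresis after 24 h dosing. Induction or loss scored relative to DMSO.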
# [9] = ATG_GLI_CIS: Attagene CIS-FACTORIAL HepG2 Assay for human Zinc Finger Protein GLI1 (AID 2282945); settings: HepG2, Attagene cis-factorial reporter mRNA, GLI element; actives raise or lower the signal
# Method in brief: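 Bidirectional curve fits relative to DMSO, using reporter mRNA levels from RT-PCR plus capillary electrophoresis. Cells were HepG2 transiently carrying cis-regulated reporter constructs, harvested 24 h after dosing.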
# [10] = ATG_GRE_CIS: Attagene CIS-FACTORIAL HepG2 Assay for human Glucocorticoid Response Elements (GRE) (AID 2282947); settings: HepG2 GRE cis-reporter, Attagene multiplex mRNA; actives raise or lower the signal
# Method in brief: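 Multiplexed cis-reporter mRNA induction, HepG2, 24 h post-dose. RT-PCR, FAM-labelled, HpaI-digested amplicons by CE. Bidirectional fit vs DMSO.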
# [11] = ATG_ISRE_CIS: Attagene CIS-FACTORIAL HepG2 Assay for human Interferon Regulatory Factor 1 (IRF1) binding to an Interferon-Stimulated Response Element (ISRE) (AID 2282948); settings: HepG2 ISRE cis-reporter (Attagene), mRNA transcription readout; actives raise or lower the signal
# Method in brief: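 Read-out: fluorescent RT-PCR products resolved by capillary electrophoresis, reporting endogenous transcription factor activity via ISRE-driven reporter mRNA in transfected HepG2 cells dosed for 24 h; gain or loss fitted relative to DMSO.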
# [12] = ATG_M_32_CIS: Attagene CIS-FACTORIAL HepG2 Assay for M32 Transcription Factor (Internal Marker) (AID 2282949); settings: HepG2 Attagene cis-factorial M32 reporter, mRNA; actives raise or lower the signal;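 further: background control marker of the multiplexed CIS panel rather than a real target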
# Method in brief: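 Transient MRTU transfection of HepG2; 24 h compound treatment; TriZol RNA, oligo(dT) RT, reporter PCR, 6-FAM primer extension, HpaI cut, CE. Gain/loss of signal vs DMSO.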
# [13] = target: Hypoxia-inducible factor 1-alpha (Homo sapiens) (UniProt Q16665); test: ATG_HIF1a_CIS: Attagene CIS-FACTORIAL HepG2 Assay for human Hypoxia Inducible Factor 1 (HIF1A) (AID 2282951); settings: HepG2 Attagene cis-factorial HIF1a reporter transcription; actives raise or lower the signal
# Method in brief: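 Cis-element reporter constructs were transiently transfected into HepG2 cells, which were treated for 24 h; reporter RNA was reverse-transcribed, amplified, labelled and resolved by capillary electrophoresis.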
# [14] = target: Hepatocyte nuclear factor 6 (Homo sapiens) (UniProt Q9UBC0); test: ATG_HNF6_CIS: Attagene CIS-FACTORIAL HepG2 Assay for human Hepatocyte Nuclear Factor 6 (HNF6) (AID 2282952); settings: HepG2 Attagene cis-factorial HNF6 reporter transcription; actives raise or lower the signal
# Method in brief: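 Activity values derive from bidirectional fitting against DMSO of reporter mRNA levels, measured by capillary electrophoresis of labelled RT-PCR products from HepG2 cells exposed 24 h.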
# [15] = target: Heat shock factor protein 1 (Homo sapiens) (UniProt Q00613); test: ATG_HSE_CIS: Attagene CIS-FACTORIAL HepG2 Assay for human Heat Shock Transcription Factor 1 (HSE) (AID 2282953); settings: HepG2 HSE cis-reporter, Attagene RNA transcription; actives raise or lower the signal
# Method in brief: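 Endogenous transcription factor activity in transiently transfected HepG2, read as reporter mRNA by RT-PCR with fluorescent capillary electrophoresis after 24 h. Gain or loss of signal fitted versus DMSO baseline.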
# [16] = ATG_MRE_CIS: Attagene CIS-FACTORIAL HepG2 Assay for human Metal Responsive Element (MRE) (AID 2282954); settings: HepG2 MRE cis-reporter transcription, Attagene multiplex; actives raise or lower the signal
# Method in brief: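 Multiplexed cis-reporter assay in human HepG2 liver cells, 24 h incubation with test chemical. Reporter transcripts measured by RT-PCR and capillary electrophoresis; values from bidirectional curve fitting versus DMSO.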
# [17] = ATG_PBREM_CIS: Attagene CIS-FACTORIAL HepG2 Assay for human Phenobarbital-responsive Enhancer Module (PBREM) (AID 2282955); settings: HepG2 PBREM cis-reporter, Attagene multiplexed transcription; actives raise or lower the signal
# Method in brief: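 Multiplexed cis-reporter readout in human hepatoma HepG2 cells; PBREM-regulated transcript quantified after 24 h exposure by fluorescent RT-PCR fragment analysis. Signal changes up or down fitted relative to DMSO.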
# [18] = ATG_FoxO_CIS: Attagene CIS-FACTORIAL HepG2 Assay for human Forkhead box O (FoxO) (AID 2282943); settings: HepG2 Attagene cis-reporter, FoxO element, mRNA; actives raise or lower the signal
# Method in brief: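 Endogenous transcription factor activity read from multiplexed cis-promoter reporter transcripts in transiently transfected HepG2, 24 h after dosing. Reporter RNA measured via RT-PCR plus capillary electrophoresis of FAM-labeled products; gain or loss relative to DMSO.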
# [19] = ATG_M_06_CIS: Attagene CIS-FACTORIAL HepG2 Assay for M06 Transcription Factor (Internal Marker) (AID 2282950); settings: HepG2 Attagene CIS-FACTORIAL M06 internal marker reporter; actives raise or lower the signal
# Method in brief: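 Serves as a background control readout. Transfected HepG2 exposed to compounds for 24 h, then reporter transcripts quantified by fluorescent RT-PCR and capillary electrophoresis. Both directions fitted against DMSO baseline.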
# [20] = target: Bile acid receptor (Homo sapiens) (UniProt Q96RI1); test: ATG_IR1_CIS: Attagene CIS-FACTORIAL HepG2 Assay for human Nuclear Receptor Subfamily 1 Group H Member 4 (NR1H4), IR1 submotif (AID 2282946); settings: IR1 reporter transcription, actives raise or lower the signal
# Method in brief: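 HepG2 cells transiently transfected with multiplexed cis-element reporter units read endogenous transcription factor activity. After 24 h compound exposure, reporter mRNA was quantified by RT-PCR, fluorescent labelling, HpaI digestion and capillary electrophoresis; bidirectional fitting versus DMSO baseline.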
# Chain of Hypoxia-inducible factor 1-alpha (Homo sapiens) (Q16665 whole entry, looked up): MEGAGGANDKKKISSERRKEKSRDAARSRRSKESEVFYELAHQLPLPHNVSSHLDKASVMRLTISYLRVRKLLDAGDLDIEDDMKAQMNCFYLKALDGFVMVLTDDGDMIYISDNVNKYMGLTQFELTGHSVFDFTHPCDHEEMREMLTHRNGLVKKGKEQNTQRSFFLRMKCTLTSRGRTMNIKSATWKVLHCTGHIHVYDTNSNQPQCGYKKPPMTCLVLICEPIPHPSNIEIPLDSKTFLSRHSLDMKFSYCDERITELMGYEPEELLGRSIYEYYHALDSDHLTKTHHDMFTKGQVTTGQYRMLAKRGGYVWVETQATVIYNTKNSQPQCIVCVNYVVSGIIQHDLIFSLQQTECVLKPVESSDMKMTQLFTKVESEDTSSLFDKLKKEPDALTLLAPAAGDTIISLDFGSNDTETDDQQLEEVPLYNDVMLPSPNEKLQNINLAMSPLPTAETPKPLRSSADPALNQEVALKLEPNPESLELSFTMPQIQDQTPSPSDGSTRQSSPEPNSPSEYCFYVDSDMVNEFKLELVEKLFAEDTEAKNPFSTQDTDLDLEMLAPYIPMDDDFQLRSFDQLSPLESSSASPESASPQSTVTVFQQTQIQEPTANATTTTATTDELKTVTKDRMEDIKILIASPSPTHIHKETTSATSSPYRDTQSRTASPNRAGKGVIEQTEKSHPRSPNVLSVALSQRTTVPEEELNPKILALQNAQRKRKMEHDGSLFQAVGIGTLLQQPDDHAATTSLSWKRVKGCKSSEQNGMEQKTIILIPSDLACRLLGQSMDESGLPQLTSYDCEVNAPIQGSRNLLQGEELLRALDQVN
# Chain of Heat shock factor protein 1 (Homo sapiens) (Q00613 whole entry, looked up): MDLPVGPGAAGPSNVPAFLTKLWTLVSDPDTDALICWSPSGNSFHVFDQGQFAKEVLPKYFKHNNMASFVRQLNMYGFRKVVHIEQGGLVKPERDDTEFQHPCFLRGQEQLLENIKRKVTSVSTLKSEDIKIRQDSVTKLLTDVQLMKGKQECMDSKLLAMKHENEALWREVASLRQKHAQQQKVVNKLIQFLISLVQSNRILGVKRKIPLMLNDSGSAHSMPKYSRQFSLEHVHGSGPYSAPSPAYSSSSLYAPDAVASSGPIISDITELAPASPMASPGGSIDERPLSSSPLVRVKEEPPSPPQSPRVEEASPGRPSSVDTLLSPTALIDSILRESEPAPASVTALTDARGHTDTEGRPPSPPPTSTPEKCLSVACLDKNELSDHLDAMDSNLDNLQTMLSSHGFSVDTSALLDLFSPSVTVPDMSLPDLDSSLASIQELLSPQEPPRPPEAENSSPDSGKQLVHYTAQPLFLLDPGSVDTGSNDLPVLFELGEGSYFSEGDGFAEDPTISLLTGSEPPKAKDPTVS
# Chain of Hepatocyte nuclear factor 3-beta (Homo sapiens) (Q9Y261 whole entry, looked up): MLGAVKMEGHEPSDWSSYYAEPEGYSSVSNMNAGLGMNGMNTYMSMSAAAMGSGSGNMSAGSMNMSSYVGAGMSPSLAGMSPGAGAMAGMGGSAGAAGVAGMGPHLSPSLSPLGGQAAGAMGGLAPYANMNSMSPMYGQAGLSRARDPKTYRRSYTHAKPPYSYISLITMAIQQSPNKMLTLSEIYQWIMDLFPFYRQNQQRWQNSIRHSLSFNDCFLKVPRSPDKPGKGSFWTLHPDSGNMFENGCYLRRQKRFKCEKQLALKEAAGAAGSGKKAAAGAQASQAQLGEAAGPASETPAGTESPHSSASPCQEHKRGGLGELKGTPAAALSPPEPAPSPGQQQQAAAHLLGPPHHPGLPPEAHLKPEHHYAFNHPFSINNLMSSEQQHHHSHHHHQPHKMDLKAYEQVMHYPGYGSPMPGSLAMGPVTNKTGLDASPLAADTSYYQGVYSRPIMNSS
# Chain of Hepatocyte nuclear factor 6 (Homo sapiens) (Q9UBC0 whole entry, looked up): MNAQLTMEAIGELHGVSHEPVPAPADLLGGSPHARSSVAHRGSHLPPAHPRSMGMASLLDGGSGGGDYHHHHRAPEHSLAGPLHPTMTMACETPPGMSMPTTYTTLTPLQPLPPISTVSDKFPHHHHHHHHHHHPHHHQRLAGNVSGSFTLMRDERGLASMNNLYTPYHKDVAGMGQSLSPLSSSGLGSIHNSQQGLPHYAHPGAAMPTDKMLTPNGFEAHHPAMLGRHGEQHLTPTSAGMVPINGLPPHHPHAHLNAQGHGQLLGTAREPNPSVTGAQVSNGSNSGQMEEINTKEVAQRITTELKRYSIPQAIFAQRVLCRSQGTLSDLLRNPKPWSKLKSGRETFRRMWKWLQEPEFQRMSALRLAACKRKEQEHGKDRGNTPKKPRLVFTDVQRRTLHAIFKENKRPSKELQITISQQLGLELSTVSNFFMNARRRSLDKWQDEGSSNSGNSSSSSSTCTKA
# Chain of Bile acid receptor (Homo sapiens) (Q96RI1 whole entry, looked up): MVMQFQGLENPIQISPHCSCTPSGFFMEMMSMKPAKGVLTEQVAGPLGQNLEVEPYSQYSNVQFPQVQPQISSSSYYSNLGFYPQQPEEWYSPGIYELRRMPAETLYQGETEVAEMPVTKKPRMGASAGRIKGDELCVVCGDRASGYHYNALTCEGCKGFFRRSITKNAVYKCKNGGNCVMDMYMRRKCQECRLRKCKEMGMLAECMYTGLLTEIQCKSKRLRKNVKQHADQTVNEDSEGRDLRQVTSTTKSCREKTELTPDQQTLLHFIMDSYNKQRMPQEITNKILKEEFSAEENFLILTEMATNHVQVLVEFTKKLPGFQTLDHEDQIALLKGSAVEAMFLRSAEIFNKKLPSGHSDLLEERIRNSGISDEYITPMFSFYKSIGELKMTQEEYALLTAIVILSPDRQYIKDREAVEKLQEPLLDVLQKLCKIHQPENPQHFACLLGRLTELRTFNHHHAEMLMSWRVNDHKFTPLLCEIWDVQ
smiles,measurement,setting,value
Nn1cnnc1,outcome,[1],inactive
same,outcome,[2],inactive
same,outcome,[3],inactive
same,outcome,[4],inactive
same,AC50,[5],39.5 µM (active)
same,outcome,[6],inactive
same,outcome,[7],inactive
same,outcome,[8],inactive
same,outcome,[9],inactive
same,outcome,[10],inactive
same,outcome,[11],inactive
same,outcome,[12],inactive
same,outcome,[13],inactive
same,outcome,[14],inactive
same,outcome,[15],inactive
same,outcome,[16],inactive
same,outcome,[17],inactive
CC(C)C(=O)OCC(C)(C)C(OC(=O)C(C)C)C(C)C (centres undefined),outcome,[1],inactive
same,outcome,[2],inactive
same,outcome,[3],inactive
same,outcome,[4],inactive
same,AC50,[5],63.6 µM (active)
same,outcome,[6],inactive
same,outcome,[7],inactive
same,outcome,[18],inactive
same,outcome,[8],inactive
same,outcome,[9],inactive
same,outcome,[10],inactive
same,outcome,[12],inactive
same,outcome,[19],inactive
same,outcome,[13],inactive
same,outcome,[14],inactive
same,outcome,[15],inactive
same,outcome,[16],inactive
same,outcome,[17],inactive
O=S(=O)(O)C(F)(F)C(F)(F)C(F)(F)C(F)(F)F,outcome,[1],inactive
same,outcome,[2],inactive
same,outcome,[3],inactive
same,outcome,[4],inactive
same,outcome,[5],inactive
same,outcome,[6],inactive
same,outcome,[7],inactive
same,outcome,[8],inactive
same,outcome,[9],inactive
same,outcome,[10],inactive
same,outcome,[12],inactive
same,outcome,[13],inactive
same,outcome,[14],inactive
same,outcome,[15],inactive
same,outcome,[16],inactive
same,outcome,[17],inactive
CCCN(CCC)N=O,outcome,[1],inactive
same,outcome,[2],inactive
same,outcome,[3],inactive
same,outcome,[4],inactive
same,AC50,[5],46.4 µM (active)
same,outcome,[6],inactive
same,outcome,[7],inactive
same,outcome,[8],inactive
same,outcome,[9],inactive
same,outcome,[10],inactive
same,outcome,[11],inactive
same,outcome,[12],inactive
same,outcome,[19],inactive
same,outcome,[13],inactive
same,outcome,[14],inactive
same,outcome,[15],inactive
same,outcome,[16],inactive
same,outcome,[17],inactive
Cc1ccccc1CO[C@@H]1C[C@@]2(C(C)C)CC[C@]1(C)O2,outcome,[1],inactive
same,outcome,[2],inactive
same,outcome,[3],inactive
same,outcome,[4],inactive
same,outcome,[6],inactive
same,outcome,[7],inactive
same,outcome,[18],inactive
same,outcome,[8],inactive
same,outcome,[9],inactive
same,outcome,[12],inactive
same,outcome,[13],inactive
same,outcome,[14],inactive
same,outcome,[15],inactive
same,outcome,[16],inactive
same,outcome,[17],inactive
c1cc2ccc3cccc4ccc(c1)c2c34,outcome,[1],inactive
same,outcome,[2],inactive
same,outcome,[3],inactive
same,outcome,[4],inactive
same,outcome,[5],inactive
same,outcome,[6],inactive
same,outcome,[7],inactive
same,outcome,[8],inactive
same,outcome,[9],inactive
same,outcome,[20],inactive
same,outcome,[10],inactive
same,outcome,[11],inactive
same,outcome,[12],inactive
same,outcome,[13],inactive
same,outcome,[14],inactive
same,outcome,[15],inactive
same,outcome,[16],inactive
same,outcome,[17],inactive
O=NN(c1ccccc1)c1ccccc1,outcome,[1],inactive
same,outcome,[2],inactive
same,outcome,[3],inactive
same,outcome,[4],inactive
same,AC50,[5],26.1 µM (active)
same,outcome,[6],inactive
same,outcome,[7],inactive
same,outcome,[8],inactive
same,outcome,[9],inactive
same,outcome,[20],inactive
same,outcome,[10],inactive
same,outcome,[11],inactive
same,outcome,[12],inactive
same,outcome,[13],inactive
same,outcome,[14],inactive
same,outcome,[15],inactive
same,outcome,[16],inactive
